The source of these data is PubChem BioAssay (NCI).

SMILES strings stand for the structures. About 83,000 compounds went through this panel and 20% of them were active in at least one assay; those are over-represented in the sample as a whole.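 Single-concentration screen, 48 h exposure, 96-well plates. Endpoint: percent growth. Below 10 = active.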 Active and inactive are the calls of the source.

This test relates to NCI/ADR-RES ovarian. Description: NCI-60 one-dose screen, 48 h (100 = growth as untreated, 0 = no growth, -100 = all killed). The settings on record: 10 µM unless noted. The procedure:
Growth inhibition of the NCI/ADR-RES human […] tumor cell line is measured as a screen for anti-cancer activity. Cells are grown in 96 well plates and exposed to the test compound for 48 hours. Compounds are tested at a single concentration, which is 10^-5 M for most compounds. The reported endpoint is percent growth (GI% or GIPRCNT), where numbers from 0 - 100% represent growth inhibition, and numbers from -100% - 0 represent cell death. For example, a value of 40 represents 60% growth inhibition. A value of 0 means no net growth occurred over the course of the experiment. A value of -40 indicates 40% of cells at the beginning of the experiment died by the end of the experiment. A value of -100 means all cells are dead at the end of the experiment.
NCI-60 Human Tumor Cell Lines Screen was performed using the standard one-dose NCI protocol, which is described in more detail at https://dtp.cancer.gov/discovery_development/nci-60/default.htm.
Compounds with GIPRCNT values below 10 were considered active. Activity score was based on GIPRCNT using the following formula: […]
Score is 0 for GIPRCNT values of 100 or above, 50 for GIPRCNT values of 0, and 100 for GIPRCNT values of -100.
For the compound `Brc1ccc2c(c1)CN(C1CCCCC1)CO2`, the growth was 97.5% (inactive).
In the case of `CC1(C)C(=O)/C(=C\c2ccco2)C[C@]2(C)[C@H]3CC=C4[C@@H]5C[C@](C)(C(=O)O)CC[C@]5(C)CC[C@@]4(C)[C@]3(C)CC[C@@H]12` it was -49.5% [100 µM] (active).
With `COc1ccc2nc3c(cc2c1)C(=O)CC(C(F)(F)F)C3` (stereo not given) the figure was 18.9% (inactive); with `Cc1ccc2c(c1)/C(=N\N=C/c1cn(C(C)C)c3ccccc13)C(=O)N2`, 79% (inactive); with `CCNC(=O)N1CCc2c(Cl)c3c(c(OC)c2[C@@H]1[C@H]1OCc2c1ccc(OC)c2OC)OCCO3`, 1.11% (active).
As to `CCCN1CC(c2ccc(OC)c(OC)c2)=C(c2cn(C(=O)OCC)c3ccccc23)C1=O`, the growth was 29.5% (inactive).
Regarding `COc1cc2c(cc1OCCCN1CCN(CCCOc3cc4c(cc3OC)C(=O)N3C[C@H](F)C[C@H]3C=N4)CC1)N=C[C@@H]1C[C@@H](F)CN1C2=O`, the growth was 63.6% (inactive).
In the case of `CNC(=O)c1cc(Oc2cccc3nc(NC(=O)Nc4cc(C(F)(F)F)cc(C(F)(F)F)c4)ccc23)ccn1` it was 49.5% (inactive); in that of `C=C(CN=[N+]=[N-])[C@@H]1CC[C@]2(C)[C@H](CC[C@@H]3[C@H]4[C@H]5OC(=O)[C@@]4(CCC5(C)C)CC[C@]32C)[C@@]1(C)CCC#N`, 90.8% [100 µM] (inactive).
In the case of `O=C(N=c1n(-c2ccccc2)nc2n1CCN2C1=NCCN1)c1ccc(Cl)cc1`, the growth is 93.6% (inactive).
As to `CN(C)Cc1ccc[nH]1`, the growth was 77.9% (inactive).
With `COc1ccc2nc3cc(Cl)ccc3c(Nc3ccc(O)c(CN4CCCC4)c3)c2c1` the figure was 3.27% (active); with `O=S(=O)(c1ccc(N/N=C\c2ccccc2Cl)cc1)c1ccc(N/N=C/c2ccccc2Cl)cc1`, 84.5% (inactive); with `Cc1cc(C)c(S(=O)(=O)/N=c2/n(-c3ccccc3)nc3n2CCN3C2=NCCN2)c(C)c1`, 89.1% (inactive).
In the case of `CC[C@@H]1NC(=O)[C@@H]2CCCCN2C(=O)[C@@H]2CCCN2C(=O)[C@@H](NC(=O)[C@H](Cc2cc(F)cc(F)c2)NC(=O)Nc2ccc(C3CC3)cc2F)[C@H](C)OC(=O)[C@@H]2C[C@@H](C)CN2C1=O` it was 14% (inactive).
In the case of `CCc1ccc(NC(=O)N[C@@H](Cc2cc(F)cc(F)c2)C(=O)N[C@@H]2C(=O)N3C[C@H](O)C[C@H]3C(=O)N3CCOC[C@H]3C(=O)N[C@@H](C)C(=O)N3C[C@H](C)C[C@H]3C(=O)O[C@H]2C)cc1`, the growth was 107% (inactive).
In the case of `O=C(O)c1cn(C2CC2)c2cc(N3CCN(Cc4c(O)ccc5ccccc45)CC3)c(F)cc2c1=O`, the growth was 45.4% (inactive).
With `O=C1COCCN1c1ccc(NCc2cn(Cc3ccccc3)c3ccccc23)cc1` the figure was 101% (inactive).
In the case of `CCCCCCCCCN(CCCCCCCCC)C(C)C(=O)c1ccc2cc(Br)c3ccccc3c2c1` (stereo not given) it was 84.9% (inactive); in that of `OC(c1ccc(Cl)cc1)(c1ccc(Cl)cc1)C(O)(c1ccc(Cl)cc1)c1ccc(Cl)cc1`, 48.5% (inactive).
In the case of `CC1Cc2c(ncnc2-n2cnc3ccccc32)N(C)c2ccccc21` (stereo not given) it was 9.36% (active); in that of `O=C1CC(c2ccc3c(c2)OCO3)Nc2ccccc21` (stereo not given), 1.78% (active).
Regarding `Cc1nc(-c2ccccc2)sc1CC#N`, the growth is 109% (inactive).
With `Cc1ccc(NCCN2CCCCC2)c2c(=O)c3ccccc3sc12`, the growth was 42% (inactive).
With `c1coc2occoc=2o1` the figure was 107% (inactive); with `COc1ccc2c(c1)C(C)Cc1c(Cl)ncnc1N2C` (stereo not given), 2.03% (active).
In the case of `CCOc1ccc2sc(NS(=O)(=O)c3ccc(N)cc3)nc2c1` it was 113% (inactive); in that of `COc1ccc(NC(=S)NNc2ccc(-c3ccc(OC)c(OC)c3)nn2)cc1`, 111% (inactive).
Consider `O=C(NCCCCCCCNC(=O)OCc1ccc2c(Cl)cc(Cl)c(O)c2n1)OCc1ccc2c(Cl)cc(Cl)c(O)c2n1`, for which the growth was -29.5% (active).
Consider `COc1ccc(/C=C/C(=C/c2c(O)[nH]c3cc(Br)ccc23)N=O)cc1`, for which the growth is 111% (inactive).
With `Cc1cc(C)c(-c2cc(O)c(-c3c(C)cc(C)cc3C)cc2O)c(C)c1` the figure was 57.9% (inactive); with `CC[C@]1(O)CC2CN(CCc3c([nH]c4ccccc34)[C@@](C(=O)OC)(c3cc4c(cc3OC)N(C=O)[C@H]3[C@@](O)(C(=O)OC)[C@H](OC(C)=O)[C@]5(CC)C=CCN6CC[C@]43[C@@H]65)C2)C1` (stereo not given in full), 11.3% (inactive); with `CCCCOC(=O)c1cccc([N+](=O)[O-])c1`, 107% (inactive).
In the case of `Fc1cc2[nH]ncc2c2c3c(c(-c4cn[nH]c4C(F)(F)F)nc12)C1CCC3C1` (stereo not given) it was 55.7% (inactive); in that of `O=C(NCCCNC(=O)OCc1ccc2cccc(O)c2n1)OCc1ccc2cccc(O)c2n1`, 41.5% (inactive); in that of `COc1cc2c(c(OC)c1OC)-c1cc(I)c(O)cc1[C@@H](NC(C)=O)CC2`, 25.4% (inactive).
Turning to `O=C1/C(=C\c2cn(CC(O)CN3CCCCC3)c3ccccc23)c2ccccc2N1c1c(Cl)cccc1Cl` (stereo not given), the growth was -56% (active).
With `O=C(CCNCc1ccccc1)c1ccccc1` the figure was 105% (inactive); with `N#C/C(C(=O)c1ccccc1)=C1/C(=O)Nc2ccc(F)cc21`, 97.5% (inactive).
As for `COc1cc2c(c(OC)c1)C1c3cc(OC)ccc3NC(=O)N1CC2` (stereo not given), the growth was 51.5% (inactive).
